Results on 11 molecules are retold here after ChEMBL document CHEMBL3988442, “University of Dundee, Small-Polar-MMV Screening Library” (2021).

For some of these results: Potency and affinity values are given separately.

Holding throughout (parameters): scale not given: direction of the effect not stated beside the values
The target of test [1] is Protein translocase subunit SecA (Escherichia coli (strain K12)) (UniProt P10408). The test can be described thus: Assay to Identify E. coli SecA ATPase Inhibitors. Particulars: 30 µM. It is filed as functional.
Test [2] has as its target T1, Ubiquitin-activating enzyme e1, putative (Leishmania donovani (strain BPK282A1)) (UniProt E9BSI1).
T1 sequence (whole entry): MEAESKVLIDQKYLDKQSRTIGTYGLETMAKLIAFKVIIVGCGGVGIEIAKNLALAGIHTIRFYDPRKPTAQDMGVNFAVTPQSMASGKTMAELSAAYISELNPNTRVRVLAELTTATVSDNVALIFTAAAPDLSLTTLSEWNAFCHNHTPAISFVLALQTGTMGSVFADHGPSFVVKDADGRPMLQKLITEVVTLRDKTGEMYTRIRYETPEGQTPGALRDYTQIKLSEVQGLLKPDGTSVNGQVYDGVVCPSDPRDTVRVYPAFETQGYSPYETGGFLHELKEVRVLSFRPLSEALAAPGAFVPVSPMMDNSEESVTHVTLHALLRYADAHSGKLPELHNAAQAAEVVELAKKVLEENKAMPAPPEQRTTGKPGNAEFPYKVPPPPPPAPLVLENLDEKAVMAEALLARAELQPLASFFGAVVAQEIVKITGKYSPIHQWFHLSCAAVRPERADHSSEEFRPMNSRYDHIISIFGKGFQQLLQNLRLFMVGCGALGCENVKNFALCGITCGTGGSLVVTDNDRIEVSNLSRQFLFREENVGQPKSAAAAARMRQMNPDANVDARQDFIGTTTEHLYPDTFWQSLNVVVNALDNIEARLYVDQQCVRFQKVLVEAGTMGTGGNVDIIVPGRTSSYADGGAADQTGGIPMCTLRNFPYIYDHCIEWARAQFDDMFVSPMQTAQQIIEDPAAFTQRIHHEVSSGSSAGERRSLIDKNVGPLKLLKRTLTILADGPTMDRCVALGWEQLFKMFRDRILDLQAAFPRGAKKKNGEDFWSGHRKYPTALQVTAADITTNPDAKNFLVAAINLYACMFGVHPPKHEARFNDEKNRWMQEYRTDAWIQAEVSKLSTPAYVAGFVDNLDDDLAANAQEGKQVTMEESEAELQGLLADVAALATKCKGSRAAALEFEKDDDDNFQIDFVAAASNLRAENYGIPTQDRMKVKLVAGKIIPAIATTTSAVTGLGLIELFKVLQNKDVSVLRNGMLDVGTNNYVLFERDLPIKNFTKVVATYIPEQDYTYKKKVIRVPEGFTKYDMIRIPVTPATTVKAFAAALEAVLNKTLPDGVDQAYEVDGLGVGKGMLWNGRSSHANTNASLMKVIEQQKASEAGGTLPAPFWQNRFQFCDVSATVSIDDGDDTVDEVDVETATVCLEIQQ
The test can be described thus: Leishmania donovani Ubiquitin Activating Enzyme (LdE1). It is filed as functional. Particulars: 30 µM.

The target in test [3] is AMP-activated protein kinase, AMPK (Homo sapiens) (UniProt P54646+O43741+P54619+Q9UGJ0+Q9Y478+Q13131+Q9UGI9). The test can be described thus: AMP-dependent Kinase enzyme assay. An in vitro enzyme assay that detects ADP turnover that is directly proportional to AMPK activity. This uses naive AMPK that is activated during the assay with MK-8722. It is filed as functional. Particulars: 30 µM.

Test [4] concerns the target Sialic acid-binding Ig-like lectin 9 (Homo sapiens) (UniProt Q9Y336). The test can be described thus: Hs-Siglec9 ALPHAscreen SOP 20170721. The conditions noted are these: 10 µM. (In Alpha technology, singlet oxygen from a donor bead excites a nearby acceptor bead.)
For a further test, the system named is Trypanosoma cruzi. The test can be described thus: Trypanosoma cruzi phosphomannomutase and mannose-1-phosphate guanylyltransferase assay. Format: functional. Particulars: 10 µM.
In test [5] the target is T2, Arginase-2, mitochondrial (Homo sapiens) (UniProt P78540).
T2 sequence (whole entry): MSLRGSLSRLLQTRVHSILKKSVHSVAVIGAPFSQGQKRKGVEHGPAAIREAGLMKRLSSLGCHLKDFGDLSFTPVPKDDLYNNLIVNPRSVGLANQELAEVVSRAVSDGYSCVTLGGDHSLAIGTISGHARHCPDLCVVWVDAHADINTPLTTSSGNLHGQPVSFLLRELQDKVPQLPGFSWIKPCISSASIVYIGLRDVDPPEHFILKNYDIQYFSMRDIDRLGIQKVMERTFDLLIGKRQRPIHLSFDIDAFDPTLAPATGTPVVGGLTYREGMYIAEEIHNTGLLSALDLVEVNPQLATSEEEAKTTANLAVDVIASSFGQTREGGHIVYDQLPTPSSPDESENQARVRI
The test can be described thus: in vitro enzyme assay to detect the production of urea directly proportional to the activity of Arginase II. Also: in the data most compounds retested in dose-response had high values. Particulars: 33.3 µM. Format: functional.

Test [6] deals with T3, Proteasome subunit beta (Trypanosoma cruzi) (UniProt O96673).
T3 sequence (whole entry): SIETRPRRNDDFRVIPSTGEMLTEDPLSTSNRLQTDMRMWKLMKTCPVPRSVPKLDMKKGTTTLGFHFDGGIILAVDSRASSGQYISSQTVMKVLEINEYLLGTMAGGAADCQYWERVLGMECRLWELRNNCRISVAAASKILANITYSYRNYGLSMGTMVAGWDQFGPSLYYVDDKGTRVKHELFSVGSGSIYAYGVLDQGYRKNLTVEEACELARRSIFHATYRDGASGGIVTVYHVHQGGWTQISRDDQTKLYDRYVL
Kind of test: Trypanosoma cruzi proteasome chymotrypsin-like activity (TcProtChymo) assay. Also: in the data most compounds retested in dose-response had high values. It is filed as functional. Particulars: 9.37 µM.

The next test is filed under the species Homo sapiens. The test can be described thus: To identify inhibition of the IFN signalling (Jak-Stat) pathway via expression of an eGFP reporter gene under the control of an IFN-stimulated response element (ISRE) containing MxA promoter. It is filed as functional. Particulars: 30 µM. For orientation: Reporter assays use an easily measured gene product as a stand-in for the process of interest.

Test [7] addresses T4, Tyrosyl-tRNA synthetase, putative (Trypanosoma cruzi (strain CL Brener)) (UniProt Q4DSP6).
T4 sequence (whole entry): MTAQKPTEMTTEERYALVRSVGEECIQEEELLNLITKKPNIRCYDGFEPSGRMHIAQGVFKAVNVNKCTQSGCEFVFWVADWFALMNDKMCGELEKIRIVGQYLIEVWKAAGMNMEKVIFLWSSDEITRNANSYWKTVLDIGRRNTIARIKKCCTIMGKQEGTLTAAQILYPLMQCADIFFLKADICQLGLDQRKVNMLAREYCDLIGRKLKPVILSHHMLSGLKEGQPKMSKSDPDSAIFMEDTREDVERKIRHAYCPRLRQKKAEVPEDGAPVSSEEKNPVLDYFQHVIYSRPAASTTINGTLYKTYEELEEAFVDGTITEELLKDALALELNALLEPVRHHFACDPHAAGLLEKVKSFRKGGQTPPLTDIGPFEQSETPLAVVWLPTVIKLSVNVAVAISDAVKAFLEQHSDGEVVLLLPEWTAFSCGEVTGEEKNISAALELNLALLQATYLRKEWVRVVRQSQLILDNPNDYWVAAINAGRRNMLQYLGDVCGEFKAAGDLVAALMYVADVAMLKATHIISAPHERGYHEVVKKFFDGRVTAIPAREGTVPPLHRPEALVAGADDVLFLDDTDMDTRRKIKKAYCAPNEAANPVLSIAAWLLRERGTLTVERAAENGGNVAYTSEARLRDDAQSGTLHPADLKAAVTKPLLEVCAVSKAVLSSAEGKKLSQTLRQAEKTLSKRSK
The test can be described thus: Trypanosoma cruzi tyrosyl tRNA synthetase (TcYRS) _High Tyrosine SOP. Also: in the data most compounds retested in dose-response had high values. The conditions noted are these: 30 µM. Format: functional.

Test [8] deals with T4, Tyrosyl-tRNA synthetase, putative (Trypanosoma cruzi (strain CL Brener)). Kind of test: Trypanosoma cruzi tyrosyl tRNA synthetase (TcYRS) SOP. Particulars: 30 µM. It is filed as functional.
In test [9] the target is Chromo domain-containing protein 1 (Saccharomyces cerevisiae (strain ATCC 204508 / S288c) (Baker's yeast)) (UniProt P32657). The test can be described thus: ScCHD-1 Enzyme Inhibition Assay. Also: in the data most compounds retested in dose-response had high values. The conditions noted are these: 30 µM. Format: functional.
Chromo domain-containing protein 1 (Saccharomyces cerevisiae (strain ATCC 204508 / S288c) (Baker's yeast)), sequence (P32657 whole entry, the tested form may be a part): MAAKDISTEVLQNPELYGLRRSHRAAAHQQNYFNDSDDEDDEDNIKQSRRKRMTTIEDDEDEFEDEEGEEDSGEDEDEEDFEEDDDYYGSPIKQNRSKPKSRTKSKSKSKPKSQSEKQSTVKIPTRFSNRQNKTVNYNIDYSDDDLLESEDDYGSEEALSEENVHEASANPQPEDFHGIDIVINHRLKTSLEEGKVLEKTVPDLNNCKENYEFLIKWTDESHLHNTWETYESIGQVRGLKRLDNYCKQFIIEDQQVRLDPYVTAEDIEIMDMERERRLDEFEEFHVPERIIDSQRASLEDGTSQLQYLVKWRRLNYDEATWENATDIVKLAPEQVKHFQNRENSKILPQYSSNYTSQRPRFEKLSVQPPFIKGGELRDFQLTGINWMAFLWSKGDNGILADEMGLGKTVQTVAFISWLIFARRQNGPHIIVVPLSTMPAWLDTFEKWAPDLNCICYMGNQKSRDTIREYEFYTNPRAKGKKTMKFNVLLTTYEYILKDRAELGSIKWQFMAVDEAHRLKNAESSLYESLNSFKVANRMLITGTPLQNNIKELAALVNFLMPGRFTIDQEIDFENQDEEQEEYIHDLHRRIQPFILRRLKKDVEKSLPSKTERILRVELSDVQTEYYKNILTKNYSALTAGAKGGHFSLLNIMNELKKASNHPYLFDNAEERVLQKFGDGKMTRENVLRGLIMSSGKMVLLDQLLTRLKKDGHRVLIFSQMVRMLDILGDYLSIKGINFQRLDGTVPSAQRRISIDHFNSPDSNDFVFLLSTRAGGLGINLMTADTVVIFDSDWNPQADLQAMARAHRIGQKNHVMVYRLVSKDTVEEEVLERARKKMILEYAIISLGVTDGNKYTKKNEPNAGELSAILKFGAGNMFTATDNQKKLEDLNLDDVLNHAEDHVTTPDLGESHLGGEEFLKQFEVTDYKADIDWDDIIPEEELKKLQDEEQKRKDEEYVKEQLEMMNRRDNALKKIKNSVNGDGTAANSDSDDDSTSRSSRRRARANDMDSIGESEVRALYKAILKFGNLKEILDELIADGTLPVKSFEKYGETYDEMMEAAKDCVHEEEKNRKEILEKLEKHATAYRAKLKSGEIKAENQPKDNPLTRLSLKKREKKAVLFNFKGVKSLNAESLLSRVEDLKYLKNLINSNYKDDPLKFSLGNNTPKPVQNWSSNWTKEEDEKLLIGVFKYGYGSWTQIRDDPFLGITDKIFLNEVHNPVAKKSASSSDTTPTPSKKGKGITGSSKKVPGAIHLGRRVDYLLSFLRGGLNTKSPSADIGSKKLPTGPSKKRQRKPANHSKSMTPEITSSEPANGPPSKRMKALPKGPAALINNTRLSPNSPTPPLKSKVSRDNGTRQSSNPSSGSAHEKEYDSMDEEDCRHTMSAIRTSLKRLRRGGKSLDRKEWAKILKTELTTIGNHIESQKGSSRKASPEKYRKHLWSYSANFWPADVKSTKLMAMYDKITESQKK

Sialic acid-binding Ig-like lectin 9 (Homo sapiens), sequence (Q9Y336 whole entry): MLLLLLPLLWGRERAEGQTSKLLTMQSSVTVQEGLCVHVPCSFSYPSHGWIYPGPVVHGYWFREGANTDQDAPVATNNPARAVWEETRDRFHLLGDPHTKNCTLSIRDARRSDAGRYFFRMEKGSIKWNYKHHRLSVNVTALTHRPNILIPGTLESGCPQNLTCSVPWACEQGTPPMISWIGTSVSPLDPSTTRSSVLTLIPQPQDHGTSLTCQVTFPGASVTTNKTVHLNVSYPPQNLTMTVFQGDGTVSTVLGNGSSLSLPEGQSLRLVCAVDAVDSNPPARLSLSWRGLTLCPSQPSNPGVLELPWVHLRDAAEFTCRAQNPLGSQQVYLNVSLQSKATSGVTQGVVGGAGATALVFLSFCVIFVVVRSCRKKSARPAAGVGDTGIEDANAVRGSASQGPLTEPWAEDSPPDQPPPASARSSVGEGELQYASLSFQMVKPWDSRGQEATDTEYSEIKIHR
Protein translocase subunit SecA (Escherichia coli (strain K12)), sequence (P10408 whole entry): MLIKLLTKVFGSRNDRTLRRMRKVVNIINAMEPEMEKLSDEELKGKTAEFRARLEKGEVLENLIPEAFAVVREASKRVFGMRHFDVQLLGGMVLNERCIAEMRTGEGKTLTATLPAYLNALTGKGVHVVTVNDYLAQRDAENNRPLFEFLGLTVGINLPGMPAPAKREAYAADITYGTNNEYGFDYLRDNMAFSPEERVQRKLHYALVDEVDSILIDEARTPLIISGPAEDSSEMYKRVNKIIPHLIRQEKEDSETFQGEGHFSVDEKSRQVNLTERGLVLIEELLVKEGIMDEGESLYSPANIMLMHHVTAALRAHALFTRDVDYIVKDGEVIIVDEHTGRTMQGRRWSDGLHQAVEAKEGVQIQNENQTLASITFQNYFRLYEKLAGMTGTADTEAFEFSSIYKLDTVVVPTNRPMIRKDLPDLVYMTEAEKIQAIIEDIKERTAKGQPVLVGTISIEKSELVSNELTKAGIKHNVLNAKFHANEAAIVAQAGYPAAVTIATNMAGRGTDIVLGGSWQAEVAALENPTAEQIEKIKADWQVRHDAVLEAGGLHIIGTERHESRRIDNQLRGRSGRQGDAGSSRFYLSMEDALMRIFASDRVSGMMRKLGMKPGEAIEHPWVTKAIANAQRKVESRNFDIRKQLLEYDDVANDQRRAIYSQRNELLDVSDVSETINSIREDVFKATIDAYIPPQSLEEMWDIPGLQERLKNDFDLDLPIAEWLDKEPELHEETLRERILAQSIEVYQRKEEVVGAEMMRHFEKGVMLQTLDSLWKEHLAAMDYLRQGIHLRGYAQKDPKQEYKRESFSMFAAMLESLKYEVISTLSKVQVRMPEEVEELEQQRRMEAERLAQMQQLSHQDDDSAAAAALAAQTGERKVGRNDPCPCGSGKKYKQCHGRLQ

On to `CS(=O)(=O)N1CCC(C(=O)NCCNc2ncccn2)CC1`, for which the Percent Effect was -3.08% in test [1]; 10.8% in test [2]; 2.54% in [3]; -1.9% in test [4]; 8.45% with Trypanosoma cruzi; -7.21% in [5]. Further, the Percent Effect is 14.2% in test [6]; 14.8% in the test listed under Homo sapiens; 6.93% in [7]; 15.8% in test [8]; -3.22% in test [9].
For the molecule `CNC(=O)Nc1cc(-c2ccc(Br)cc2)nn1CCO`, the Percent Effect was -6.67% in test [1]; 10.5% in test [2]; 0.242% in test [3]; 1.93% in [4]; 5.94% in the test with Trypanosoma cruzi; -16.6% in test [5]. For the same molecule, the Percent Effect is 3.16% in [6]; -5.7% in the test listed under Homo sapiens; 4.25% in test [7]; 2.6% in test [8]; -2.66% in [9].
Turning to `CN(Cc1ccncc1)C(=O)Nc1cnn(CC2CCCO2)c1` (stereo unspecified), the Percent Effect in [1] is 0.7%; in test [2], 5.41%; in test [3], -6.68%; in test [4] it was -2.66%; in the test with Trypanosoma cruzi, -3.67%; in test [5], 0.952%. For the same molecule, the Percent Effect is 20% in test [6]; 17.6% in the test filed under Homo sapiens; -1.59% in [7]; 2.44% in [8]; -5.74% in [9].
Take `OC[C@H]1CC[C@]2(CC1)CN(Cc1ccccc1F)Cc1ccccc1O2`: the Percent Effect in test [1] was -4.99%; in [2], 4.05%; in test [3] it was 15.1%; in test [4] it was 6.64%; in the test on Trypanosoma cruzi it was 4.15%; in test [5] it was 2.55%. The Percent Effect in test [6] is 12.6%; in the test listed under Homo sapiens it was 41.4%; in test [7], 3.23%; in test [8], 14.3%; in test [9] it was -0.993%.
For the molecule `CC(Cn1cccn1)NCc1nc(-c2cccc(Cl)c2)no1` (stereo unspecified), the Percent Effect in [1] is -2.57%; in [2], -2.63%; in test [3] it was 1.2%; in test [4], 3.09%; in the test on Trypanosoma cruzi it was 4.76%; in [5], 0%. Also, the Percent Effect in test [6] stood at 5.33%; in the test listed under Homo sapiens, 11.7%; in test [7], 3.45%; in test [8] it was 11.1%; in [9] it was 2.72%.
As for `Cc1cc(=O)[nH]c(CCNC(=O)C(c2ccc(F)cc2)N(C)C)n1` (stereo unspecified), the Percent Effect in [1] was 6.03%; in [2] it was 11%; in [3], -3.97%; in [4], 1.73%; with Trypanosoma cruzi, -5.75%; in [5], -14%. Moreover, the Percent Effect in [6] is 13.3%; in the test filed under Homo sapiens, 26.9%; in [7], 10.4%; in test [8], 11.1%; in test [9], 0.214%.
For `COc1ccc(CNCc2ccnc(N3CCOCC3)c2)c(OC)c1`, the Percent Effect is -4.43% in [1]; 8.11% in test [2]; -10.3% in [3]; 1.04% in [4]; -3.49% in the test on Trypanosoma cruzi; 3.21% in test [5]. Moreover, the Percent Effect was 7.75% in test [6]; 28.2% in the test filed under Homo sapiens; 3.45% in [7]; 6.17% in test [8]; -4.72% in [9].
With `COc1cccc(C2CC(=O)Nc3nc(N4CCOCC4)sc32)c1OC` (stereo unspecified), the Percent Effect was 63.9% in [1]; 42.1% in [2]; 16% in [3]; 0.0251% in [4]; -0.487% in the test on Trypanosoma cruzi; 21.3% in [5]. Moreover, the Percent Effect in test [6] was 18.1%; in the test listed under Homo sapiens it was -7.88%; in test [7], 5.32%; in test [8], 10.4%; in [9] it was -8.79%.
Take `Cc1nc(C(C)(C)NC(=O)Nc2ccccc2)no1`: the Percent Effect is -11.3% in test [1]; -2.74% in test [2]; 2.23% in [3]; -0.244% in [4]; -3.53% in the test with Trypanosoma cruzi; 3.18% in test [5]. The Percent Effect is 6.92% in test [6]; 17.2% in the test filed under Homo sapiens; -2.15% in test [7]; 0% in test [8]; -0.168% in test [9].
As to `Cc1ncsc1CN1C[C@@H]2COC[C@]2(C(=O)NCC2CC2)C1`, the Percent Effect in [1] was -0.435%; in [2] it was 0%; in test [3], 8.5%; in [4], 2.51%; with Trypanosoma cruzi, -4.33%; in test [5], 5.83%. Moreover, the Percent Effect in test [6] is -1.15%; in the test listed under Homo sapiens, 25.1%; in test [7] it was 2.13%; in test [8], 1.28%; in [9] it was 10.8%.
As for `CC(=O)N1CCN(c2cc(C3CN(C)CCO3)nc(C)n2)CC1` (stereo unspecified), the Percent Effect is -3.82% in test [1]; 12.2% in [2]; 9.39% in test [3]; 0.199% in test [4]; -3.36% in the test on Trypanosoma cruzi; -1.16% in test [5]. The Percent Effect in [6] is 14.8%; in the test listed under Homo sapiens, 12.3%; in test [7], 5.38%; in test [8], 14.3%; in test [9] it was -1.64%.
